The target of the test is Estrogen receptor (Homo sapiens) (UniProt P03372). Nature of the test: ERalpha ligand binders by competition, primary screen, cell-based, Cos7 ERalpha-GFP, flow cytometry (AID 1211).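 Further: 0% = DMSO vehicle wells and 100% = no E2-Alexa633 signal left.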 The note with it: fluorescent ligand competition, stronger effect = higher value. For orientation: A flow cytometer gives signals particle by particle.

SMILES strings stand for the structures. Active and inactive are the calls of the source. How the calls were made is not given here.

Chain of Estrogen receptor (Homo sapiens) (P03372 whole entry, looked up): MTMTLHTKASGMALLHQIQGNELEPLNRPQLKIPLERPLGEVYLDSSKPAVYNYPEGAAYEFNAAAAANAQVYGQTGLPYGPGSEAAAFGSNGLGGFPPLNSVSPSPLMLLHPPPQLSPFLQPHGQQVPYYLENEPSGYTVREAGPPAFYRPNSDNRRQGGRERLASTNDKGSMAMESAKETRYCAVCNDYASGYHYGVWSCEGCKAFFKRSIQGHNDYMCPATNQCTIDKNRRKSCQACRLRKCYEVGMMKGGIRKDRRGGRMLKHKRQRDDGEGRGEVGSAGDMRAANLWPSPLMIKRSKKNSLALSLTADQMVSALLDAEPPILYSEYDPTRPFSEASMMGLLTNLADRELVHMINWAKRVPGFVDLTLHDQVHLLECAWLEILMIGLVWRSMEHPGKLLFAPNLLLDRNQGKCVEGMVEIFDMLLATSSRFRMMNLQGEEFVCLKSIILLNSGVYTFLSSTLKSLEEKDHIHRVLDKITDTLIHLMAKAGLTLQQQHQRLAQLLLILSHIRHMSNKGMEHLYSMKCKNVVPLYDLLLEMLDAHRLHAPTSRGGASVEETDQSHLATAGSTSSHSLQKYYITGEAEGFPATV

In the case of `CN(CC(=O)NC(=O)NCc1ccco1)Cc1nc2ccccc2c(=O)[nH]1`, the inhibition of ligand binding was 17% (inactive) (at 10 µM) and 64% (binding inhibition, at 0.1 µM).

Take `O=C(CCCn1c(=S)[nH]c2cc3c(cc2c1=O)OCO3)N1CCN(c2ccc(Cl)cc2)CC1`: the inhibition of ligand binding is 30% (inactive) (at 10 µM) and 27% (binding inhibition, at 0.1 µM).

As to `CC1(C)N=C(N)N=C(N)N1c1ccc(C(=O)O)cc1`, the inhibition of ligand binding (at 10 µM) is 35% (inactive) and the inhibition of ligand binding (binding inhibition, at 0.1 µM) was 21%.

For `Cc1cc(=O)oc2c(CN3CCC(C)CC3)c(O)c(Cl)cc12`, the inhibition of ligand binding reads like this: (at 10 µM) 10% (inactive); (binding inhibition, at 0.1 µM) 6%.

For `COc1ccc(C2CC(c3ccccc3)=NN2c2ccc(N)cc2)cc1` (stereo not drawn), the inhibition of ligand binding (at 10 µM) is 19% (inactive) and the inhibition of ligand binding (binding inhibition, at 0.1 µM) was 47%.

For `Cc1ccc2nc(/C(C#N)=C\c3ccc(N4CCCCC4)c([N+](=O)[O-])c3)[nH]c2c1`, the inhibition of ligand binding by setting is: (at 10 µM) 55% (inactive); (binding inhibition, at 0.1 µM) 25%.

Take `COc1ccccc1-c1nnc2sc(-c3cnccn3)nn12`: the inhibition of ligand binding by setting is: (at 10 µM) 52% (inactive); (binding inhibition, at 0.1 µM) 3%.

As to `Cc1ccc(-n2c(SCC(=O)NNC(=S)Nc3ccccc3)nc3ccccc3c2=O)cc1`, the inhibition of ligand binding (at 10 µM) was 37% (inactive) and the inhibition of ligand binding (binding inhibition, at 0.1 µM) was found to be 44%.

As to `O=C(c1cc2sccc2n1Cc1ccccc1)N1CCc2ccccc21`, the inhibition of ligand binding is, setting by setting: (at 10 µM) 45% (inactive); (binding inhibition, at 0.1 µM) 20%.

As for `O=C1NC(c2ccc(Br)cc2)Nc2sc3c(c21)CCC3` (stereo not drawn), the inhibition of ligand binding reads like this: (at 10 µM) 29% (active); (binding inhibition, at 0.1 µM) 69%.

Turning to `Cc1csc2nc(CCNS(=O)(=O)c3ccc4c(c3)OCCO4)cn12`, the inhibition of ligand binding reads like this: (at 10 µM) 38% (active); (binding inhibition, at 0.1 µM) 77%.

`COc1ccc(OC)c(NC(=O)CSc2nc3ccccc3c3nc4ccccc4n23)c1`: the inhibition of ligand binding is, setting by setting: (at 10 µM) 26% (inactive); (binding inhibition, at 0.1 µM) 60%.

Take `c1coc(-c2nn3c(-c4ccco4)nnc3s2)c1`: the inhibition of ligand binding is 15% (inactive) (at 10 µM) and 15% (binding inhibition, at 0.1 µM).

On to `CC(=O)Nc1ccc2[nH]c(C)cc(=O)c2c1`, for which the inhibition of ligand binding by setting is: (at 10 µM) 27% (inactive); (binding inhibition, at 0.1 µM) 19%.

`CC(=O)c1sc2nc(SCC(=O)N3CCCCC3)[nH]c(=O)c2c1C`: the inhibition of ligand binding is, setting by setting: (at 10 µM) 33% (inactive); (binding inhibition, at 0.1 µM) 30%.

For the compound `COC(=O)c1ccc(-c2n[nH]c(=O)c3ccccc23)cc1`, the inhibition of ligand binding reads like this: (at 10 µM) 0% (inactive); (binding inhibition, at 0.1 µM) 16%.

Consider `Cc1cc(N)ccc1N=Nc1c(C)n(C)n(-c2ccccc2)c1=O`, for which the inhibition of ligand binding was 44% (inactive) (at 10 µM) and 3% (binding inhibition, at 0.1 µM).

For `CN1C(=O)CC(C(=O)O)SC1=Nc1cc(Cl)c(O)c(Cl)c1` (stereo not drawn), the inhibition of ligand binding is 17% (inactive) (at 10 µM) and 51% (binding inhibition, at 0.1 µM).

On to `Cc1ccc(-c2nn(-c3ccccc3)cc2CSC(=N)N)cc1`, for which the inhibition of ligand binding was 26% (inactive) (at 10 µM) and 39% (binding inhibition, at 0.1 µM).

Take `COc1ccc(N=Cc2sc(O)c3ccccc23)cc1`: the inhibition of ligand binding is, setting by setting: (at 10 µM) 37% (inactive); (binding inhibition, at 0.1 µM) 36%.

In the case of `Cn1c(-c2ccc3nc(N)sc3c2)nc2cc(N)ccc21`, the inhibition of ligand binding is 36% (inactive) (at 10 µM) and 37% (binding inhibition, at 0.1 µM).

Take `CC(=O)c1ccc2c(c1)C1C=CCC1C(C(=O)O)N2` (stereo not drawn): the inhibition of ligand binding is 42% (inactive) (at 10 µM) and 39% (binding inhibition, at 0.1 µM).

Regarding `Cc1noc(C)c1COc1ccc(C(=O)OCC(=O)N2c3ccccc3NC(=O)C2(C)C)cc1`, the inhibition of ligand binding (at 10 µM) is 59% (inactive) and the inhibition of ligand binding (binding inhibition, at 0.1 µM) came out at 16%.

Consider `CCN(CC)c1ccc2c(c1)oc(=O)c1c(Cl)cc(=O)oc12`, for which the inhibition of ligand binding is 23% (inactive) (at 10 µM) and 4% (binding inhibition, at 0.1 µM).

Take `O=C(CSc1nnnn1-c1ccccc1)Nc1nsc(-c2ccc(Cl)cc2)n1`: the inhibition of ligand binding by setting is: (at 10 µM) 47% (inactive); (binding inhibition, at 0.1 µM) 8%.

As for `O=C1C2C3C=CC(C3)C2C(=O)N1c1cccc2cccnc12` (stereo not drawn), the inhibition of ligand binding is 4% (inactive) (at 10 µM) and 57% (binding inhibition, at 0.1 µM).

Regarding `CCc1nc(N)nc(N)c1-c1ccc(Cl)cc1`, the inhibition of ligand binding is 26% (inactive) (at 10 µM) and 25% (binding inhibition, at 0.1 µM).

`CC(Cc1ccc(O)c(O)c1)C(C)Cc1ccc(O)c(O)c1` (stereo not drawn): the inhibition of ligand binding is, setting by setting: (at 10 µM) 47% (inactive); (binding inhibition, at 0.1 µM) 3%.

As for `COc1ccc(-c2nnc(SCC(=O)/C(C#N)=C(\C)N)o2)cc1`, the inhibition of ligand binding by setting is: (at 10 µM) 40% (inactive); (binding inhibition, at 0.1 µM) 16%.

Regarding `Cc1ccccc1NC(=O)CSc1nnc(-c2ccco2)c(-c2ccco2)n1`, the inhibition of ligand binding (at 10 µM) was 47% (active) and the inhibition of ligand binding (binding inhibition, at 0.1 µM) is 66%.

With `CCOC(=O)c1cc2c(c(CSc3nc4ccccc4c(=O)n3Cc3ccco3)c1)OCOC2`, the inhibition of ligand binding runs as follows: (at 10 µM) 46% (inactive); (binding inhibition, at 0.1 µM) 18%.

For the compound `C/C=C/COC(=O)c1[nH]c2c(c1C)C(=O)CC(c1ccco1)C2` (stereo not drawn), the inhibition of ligand binding (at 10 µM) was 29% (inactive) and the inhibition of ligand binding (binding inhibition, at 0.1 µM) worked out at 27%.

In the case of `O=C(O)c1cc(-c2ccco2)nc2ccc(Br)cc12`, the inhibition of ligand binding is 21% (inactive) (at 10 µM) and 39% (binding inhibition, at 0.1 µM).

Regarding `COc1ccc(-c2ccc(=O)[nH]n2)cc1`, the inhibition of ligand binding was 22% (inactive) (at 10 µM) and 52% (binding inhibition, at 0.1 µM).

Consider `Oc1ccc(/C=C/c2nc(-c3ccccc3O)n(-c3ccccc3)n2)cc1`, for which the inhibition of ligand binding reads like this: (at 10 µM) 11% (inactive); (binding inhibition, at 0.1 µM) 58%.

For `O=C(O)c1ccc(NS(=O)(=O)c2ccc3c(c2)C2C=CCC2C(c2ccccc2F)N3)cc1` (stereo not drawn), the inhibition of ligand binding is, setting by setting: (at 10 µM) 62% (inactive); (binding inhibition, at 0.1 µM) 5%.

For `O=C(Nc1nccs1)c1ccc2nccnc2c1`, the inhibition of ligand binding is, setting by setting: (at 10 µM) 33% (inactive); (binding inhibition, at 0.1 µM) 24%.

With `O=C1c2ccccc2NC(c2ccc(O)cc2)N1/N=C/c1ccc(O)cc1` (stereo not drawn), the inhibition of ligand binding runs as follows: (at 10 µM) 32% (inactive); (binding inhibition, at 0.1 µM) 65%.

As to `O=C(Nc1ccccc1[N+](=O)[O-])C1=C(O)CCn2c1nc1ccccc12`, the inhibition of ligand binding reads like this: (at 10 µM) 20% (inactive); (binding inhibition, at 0.1 µM) 37%.

Consider `COc1cccc(NC(=O)CSc2nc3ccccc3c3nc4ccccc4n23)c1`, for which the inhibition of ligand binding reads like this: (at 10 µM) 51% (inactive); (binding inhibition, at 0.1 µM) 56%.

On to `Cc1ccc(-n2nnnc2SCC(=O)Nc2ccc3c(c2)COC3=O)cc1C`, for which the inhibition of ligand binding by setting is: (at 10 µM) 27% (inactive); (binding inhibition, at 0.1 µM) 9%.

With `Cc1ccc2[nH]c(=O)c(C3C(C#N)=C(N)Oc4c3ccc3cccnc43)cc2c1` (stereo not drawn), the inhibition of ligand binding (at 10 µM) is 27% (inactive) and the inhibition of ligand binding (binding inhibition, at 0.1 µM) is 26%.

For the compound `COc1ccc(NC(=O)C(c2ccccc2)N(C)C(=O)c2ccc(=O)[nH]c2)cc1` (stereo not drawn), the inhibition of ligand binding reads like this: (at 10 µM) 49% (active); (binding inhibition, at 0.1 µM) 86%.

With `COc1cc(-c2nc3ccccn3c2/N=C/c2ccccc2)ccc1O`, the inhibition of ligand binding is 53% (inactive) (at 10 µM) and 11% (binding inhibition, at 0.1 µM).

Values taken from PubChem BioAssay AID1211 (NMMLSC, 2008).
